MCF10A rerep – inducers of DNA re-replication in MCF 10A breast cells | Potency, µM (titrated, usually from 46.1 µM), without a hit: at the top dose activity, positive = re-replication, actives largely listed as activators | 2.9% of 350,000 active | AID 624296 | MCF 10A DNA re-replication, Hoechst nuclear intensity, 48 h; also: % of control where 0% means no effect; nearly all actives have a fitted effect of over 50% in size
HT1080-NT tox – kills 2HG-producing HT-1080-NT fibrosarcoma cells. HT-1080-NT fibrosarcoma viability, CellTiter-Glo ATP luminescence, 48 h. Potency, µM (series often up to 46.1 µM), without a hit: top-dose activity, negative = less viability, usual class: cytotoxic. 1.6% of 360,000 active. AID 686970;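 also: NT is the 2HG producing partner of a matched IDH1 knockdown line; 0% = DMSO-treated cells and -100% = media-only wells without cells; nearly all actives have a fitted effect of over 55% in size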
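HT-1080-NT fibrosarcoma cells (2HG-overproducing), 750 cells/well in RPMI with 5% FBS, dosed after 2 h and incubated 48 h at 37C. CellTiter-Glo luminescence normalized to DMSO and no-cell wells; concentration-response curves fitted and classed.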
HT1080 IDH1KD tx – kills HT-1080 cells with IDH1 knockdown; HT-1080 IDH1 knockdown viability, ATP luminescence, 48 h; Potency, µM (doses to about 46.1 µM), without a hit: top-dose activity, negative = toxicity, usual class: cytotoxic; 2% of 360,000 active; AID 686971;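 also: 0% = DMSO wells and -100% = cell-free medium wells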
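Assay cells: HT-1080 with IDH1 knockdown, 750 per well, RPMI/5% FBS. Exposure: 48 h at 37 °C following 2 h pre-incubation. Read: CellTiter-Glo luminescence; fitted concentration-response, curve class assigned.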
SW480 rerep – DNA re-replication induction in SW480 cells; AID 624297; 1.8% of 340,000 active; SW480 DNA re-replication, Hoechst DNA content imaging, 48 h; Potency, µM (titrated, usually from 46.1 µM), without a hit: top-dose re-replication activation, actives largely listed as activators; also: % of control where 0% means no effect; nearly all actives have a fitted effect of over 55% in size
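Cells (250 per well) received 23 nL compound or DMSO by pin tool and were kept 48 hr at 37 C, 5% CO2. Nuclei were then stained with Hoechst for 40 min and scanned for DNA content.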
KB-V1 MDR tox – KB-V1 MDR subline cytotoxicity | KB-V1 MDR cells viability, CellTiter-Glo, 72 h | Potency, µM (highest dose often 46.1 µM), hits mostly cytotoxic | 3.4% of 400,000 active | AID 1347076; also: % is scaled to controls: 0 for no effect and ±100 for the full control effect; nearly all actives have a fitted effect of over 60% in size
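Compound-treated KB-V1 multidrug-resistant cells, 72 h, 37 degrees C; viability by CellTiter-Glo. Fitted qHTS curves give the values.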
KB-3-1 cytotox – kills parental KB-3-1 adenocarcinoma cells | KB-3-1 viability, CellTiter-Glo ATP luminescence, 72 h | Potency, µM (series often up to 46.1 µM), hits mostly cytotoxic | 1.4% of 400,000 active | AID 1347075; also: % is scaled to controls: 0 for no effect and ±100 for the full control effect; nearly all actives have a fitted effect of over 60% in size
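Here the drug-naive KB-3-1 line serves as comparator for MDR sub-line selectivity; cells received compound titrations, 72 h at 37 °C, then CellTiter-Glo readout.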
Active calls of the source: *; i = inactive; ? = inconclusive; · = not tested or not shown; [ ] = remark or other dose. Shown are actives, neighbours in structure and some others; about 7.9% of the full set was active somewhere. Calls follow the shape of the dose curve; as a rule, active = well fitted curve in the direction sought with a large enough effect; inconclusive = small, poorly fitted or top-dose-only effect, or another doubt; inactive = no such curve, though single readings can be large; an effect the other way counts as inactive or inconclusive. Potency is read from the fitted curve at half-maximal effect.

SMILES	MCF10A rerep	HT1080-NT tox	HT1080 IDH1KD tx	SW480 rerep	KB-V1 MDR tox	KB-3-1 cytotox
COc1ccc(/C=C/C(=O)Nc2cc(C)nn2-c2nc3ccccc3[nH]2)cc1	?	-8%	-6%	18µM*	16µM*	?
C#CCn1c(S(=O)(=O)Cc2ccc(F)cc2)nc(-c2ccccc2)c1-c1ccccc1	?	?	1.4µM*	?	5.2µM*	16µM*
NC(=O)NNc1ccccc1	4%	·	·	26%	·	·
CCOc1ccc(S(=O)(=O)N2CCc3ccccc3C2)cc1	1%	-1%	-11%	-1%[9.22 µM]	i	i
CC(=O)c1ccc(N2CCN(CC(=O)Nc3ccccc3C(=O)NC3CC3)CC2)c(F)c1	18µM*	-3%[9.24 µM]	-1%	-7%	i	i
O=C1Nc2cc3c(cc2C1=O)sc1ccccc13	?	-1%	-6%	-22%	?	i
COc1ccc(CN2CCN(c3ccccc3OC)CC2)cc1OC	2.1µM*	-3%	-12%	-17%	?	i
CCn1nc(C)cc1-c1nnc(SCC(=O)Nc2ccccc2)n1CCCOC	-6%	8%	10%	2%	?	i
COc1cc(OC)c(NC(=O)c2cc3ccccc3cc2O)cc1Cl	21µM*	-11%	-9%	26%	?	?
COc1cc(-c2c(C#N)c(N)nc3[nH]c(=S)[nH]c(=O)c23)ccc1O	9%	2%	2%	0%	?	i
Cc1cn(C2CCCCC2)c(=O)n(-c2ccccc2)c1=O	?	6%	6%	-7%	·	·
Cc1ccc(S(=O)(=O)n2nccc2-c2c(-c3ccccc3)noc2C)cc1	12µM*	?	?	13µM*	?	?
CCC(=NNC(=O)c1ccc2c(c1)nc(C)n2CC)c1cc(F)ccc1O	10%	-6%	?	?	2.3µM*	?
CCc1ccc(-c2cc(C)no2)cc1S(=O)(=O)NCc1ccc(OC)cc1	·	·	·	·	3.7µM*	3.3µM*
COC(=O)[C@]12CCCCC=C1N(Cc1ccccc1)C(=O)[C@H](CC(=O)N1CCN(C(=O)c3ccco3)CC1)C2	·	9%	14%	·	?	i
COc1ccc2sc(-c3ccccc3OC)c(-c3ccc(O)cc3)c2c1	16µM*	-15%	-11%	2%	i	i
O=C(Nc1ccc(S(=O)(=O)NC2=NCCCCC2)cc1)c1ccccc1Cl	1%	-2%	-13%	-1%	i	i
COc1ccc(CCNC(=O)c2cnn3c2NC(=C2CC2)C=C3C(F)F)cc1OC	·	·	·	·	i	?
COCCCNC(=O)CC(c1cc(OC)c(OC)c(OC)c1)N1Cc2ccccc2C1=O (stereo not given)	·	·	·	·	i	i
FC(F)(F)c1cc(Cl)c2nc(-c3ccccc3)cn2c1	15µM*	-15%	-14%	1%	i	i
CCOC(=O)C1(C)CCCN1C(=O)c1ccc(N(C)C)cc1 (stereo not given)	·	29%	24%	·	i	i
CCCc1ccc(-c2cc(C(=O)N/N=C/c3ccc([N+](=O)[O-])o3)c3ccccc3n2)cc1	5µM*	7.3µM*	6.5µM*	7.1µM*	8.2µM*	12µM*
Cc1ccc(-c2nc3cccnc3o2)cc1NC(=O)COc1ccc(C(C)(C)C)cc1	18µM*	?	?	?	?	?
CCC(=O)OCOc1ccc(/C=C2/CCC(CN(C)C)C2=O)cc1 (stereo not given)	?	?	16µM*	12µM*	?	?
CCCCOC(=O)CSC1=C(C#N)C(c2cccnc2)C(C(=O)OCC)=C(c2ccccc2)N1 (stereo not given)	18µM*	-3%	-5%	23µM*	i	i
SMILES	MCF10A rerep	HT1080-NT tox	HT1080 IDH1KD tx	SW480 rerep	KB-V1 MDR tox	KB-3-1 cytotox
O=C(CCOc1cccc(Br)c1)Nc1ccc(F)c(S(=O)(=O)N2CCOCC2)c1	?	-17%	-23%	11%	23µM*	i
COc1cccc(NC(=S)NC(=O)/C=C/c2ccco2)c1	?	21µM*	6.5µM*	?	?	?
CCOC(=O)NCc1ccc(S(=O)(=O)Nc2ccccc2C)cc1	1%	-5%	0%	1%	23µM*	i
C=CCC1(/C=N/O)CCOC(C)(C)C1 (stereo not given)	-5%	11%	6%	-104%	i	i
COc1cccc(C2C(C(=O)c3cc4ccccc4o3)=C(O)C(=O)N2c2cc(C)on2)c1 (stereo not given)	18µM*	?	-3%	-11%	i	i
COc1ccc(S(=O)(=O)N2CCN(C(=O)CN3C(=O)NC(C)(c4ccc5ccccc5c4)C3=O)CC2)cc1 (stereo not given)	12%	-8%	-10%	0%	?	i
CN(CC(=O)Nc1cccc(F)c1)C(=O)c1cc(S(=O)(=O)N2CCN(c3ccccc3)CC2)ccc1Cl	17%	2%[9.24 µM]	-14%	-10%	i	?
Cc1nc(SCCc2ccccc2)[nH]c(=O)c1C	-5%	-1%	-1%	?	3.3µM*	3.3µM*
O=C(N/N=C/c1cc(Br)cc(Cl)c1O)c1ccc2c(c1)OCO2	?	?	?	-111%	?	?
c1ccc(CNCCCNCCCCNCCCNCc2ccccc2)cc1	6.5µM*	?	5.2µM*	?	?	?
CCc1ccccc1NC(=O)C(CC)Sc1nc2cc3c(cc2c(=O)n1Cc1ccco1)OCO3 (stereo not given)	6.5µM*	-3%	-2%	15µM*	3.7µM*	?
COc1ccc(OCCN2C(=O)c3ccccc3C2=O)c([N+](=O)[O-])c1	4%	21%	9%	-30%	i	i
O=C(O)CCc1ccc(-c2ccccc2)n1CC(=O)Nc1ccccc1C(F)(F)F	·	·	·	·	i	i
O=C(Cc1csc(Nc2nc(=S)[nH]c3ccccc23)n1)N1CCN(c2cccc(C(F)(F)F)c2)CC1	?	-10%	-1%	9%	23µM*	13µM*
COc1ccc(NC(=S)Nc2ccccc2)c(OC)c1	0%	1%	-1%	9%	i	i
Cc1ccc(-c2ccccc2)n1-c1ccc(C(=O)O)cc1	?	1%	0%	6%	i	i
COc1ccccc1N1CCN(Cc2ccc(O)c3ncccc23)CC1	?	0.14µM*	0.16µM*	?	?	5.2µM*

Source: PubChem BioAssay (National Center for Advancing Translational Sciences (NCATS))
